# Screens (PubChem)
# Shown is part of a subset that was picked to be rich in hits.
# TbREL1 primary = TbREL1 RNA ligase inhibitors, primary screen, biochemical, FRET fluorescence; TbREL1 RNA ligation; inhibition, % at 9.66 µM; 0.49% of 89,000 active; AID 1117264, 2014;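 active means inhibition above the mean inhibition across all screened compounds plus 3 SD, cut at about 11% in these data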;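 further: 0% = plate median of test wells and 100% = NSC42067 control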
# Target sequence (P86926 whole entry, looked up): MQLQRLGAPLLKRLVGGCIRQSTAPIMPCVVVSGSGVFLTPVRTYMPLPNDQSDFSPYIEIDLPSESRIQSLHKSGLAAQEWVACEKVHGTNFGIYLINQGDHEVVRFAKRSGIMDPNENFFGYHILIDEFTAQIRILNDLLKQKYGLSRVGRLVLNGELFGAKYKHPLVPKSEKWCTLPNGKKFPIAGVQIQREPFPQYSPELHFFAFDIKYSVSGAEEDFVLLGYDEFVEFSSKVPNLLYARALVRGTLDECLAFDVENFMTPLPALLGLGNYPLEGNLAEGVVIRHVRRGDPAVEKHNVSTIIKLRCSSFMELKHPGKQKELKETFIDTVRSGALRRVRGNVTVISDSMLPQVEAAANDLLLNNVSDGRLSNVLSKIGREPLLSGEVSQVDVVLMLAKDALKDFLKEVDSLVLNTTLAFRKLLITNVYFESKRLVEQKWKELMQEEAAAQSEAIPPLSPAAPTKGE
# TbREL1 confirm = TbREL1 RNA ligase inhibitors, confirmation, biochemical, FRET fluorescence, triplicate | shares compounds with TbREL1 primary | TbREL1 RNA ligation | inhibition, % at 9.66 µM | 37% of 390 active | AID 1117282, 2014;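 active means mean inhibition across replicates above a set limit taken from the earlier primary screen, cut at about 11% in these data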;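 further: 0% = REL1 with substrate and DMSO and 100% = REL1 plus control inhibitor NSC42067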
# An asterisk follows results filed as active.
SMILES,TbREL1 primary,others
O=c1c(-c2ccco2)[n+]([O-])c2ccccc2n1OCc1ccccc1,1.0,
CC(=O)N(C)c1ccc(NC(=O)/C=C/c2ccccc2Cl)cc1,-3.3,
CC(C)(C)S(=O)N1C[C@H]2CC(=O)C=C2[C@@H]1CCO (stereo not given in full),1.2,
CCCC1CCC2(CC1)CCC2OC(=S)NCc1cccc(OC)c1 (stereo not given),-5.2,
COc1ccc(CNC2CCC23CCC(C)CC3)cc1 (stereo not given),1.1,
CC(C)C[C@H]1CN=C(Nc2ccccc2)N1CCC1CCCC1,10.6,
CC(C)[C@H](NC(=O)c1ccc(Cl)cc1Cl)C(=O)N1CCC[C@H]1C(=O)NCCc1ccccc1Cl,2.1,
NC(=O)c1c(N)[nH]c(C(=O)c2ccccc2)c1-c1cccc2ccccc12,-4.4,
O=c1c2c(O)cc(O)cc2oc2c(O)ccc(O[C@H]3O[C@@H](CO)[C@H](O)[C@@H](O)[C@@H]3O)c12,4.9,
COc1ccc(OC)c(-c2nnc(SCC(=O)N3CCOCC3)o2)c1,0.0,
O=C1C(C=NCc2cccnc2)=C(O)c2ccccc21,2.5,
COc1ccccc1N1CCN(C(=O)c2cc3c(C)nn(-c4ccccc4)c3s2)CC1,-1.6,
Oc1cccc(C=NCc2ccccc2)c1O,11.7*,
CCCCCOc1ccc(/C=N/NC(=O)CSc2nnc(-c3ccc(OC)cc3)n2-c2ccc(C)cc2)cc1,1.8,
O=C(CCN1C(=O)/C(=C\c2ccccc2)SC1=S)Nc1ccc(C(=O)O)cc1,0.6,
Cc1occc1C(=O)NCc1nc(-c2ccc(Cl)cc2)no1,1.0,
COc1ccc2[nH]c3c(c2c1)CCN[C@]31C(=O)N(C)c2ccc(Br)cc21,-1.4,
O=C(CN1CCCCC1)Nc1ccc(S(=O)(=O)N2CCCCCC2)cc1,-2.9,
CCC[C@H]1[C@@H](NC(=O)c2ccc(Cl)c(C(F)(F)F)c2)CC[C@@]23CCCN2C(=O)CCC[C@@H]13,-2.5,
COC(=O)[C@H](CC1(c2cn(S(=O)(=O)CC[Si](C)(C)C)c3ccccc23)C(=O)Nc2ccccc21)NC(=O)OC(C)(C)C (stereo not given in full),6.3,
COC(=O)C1=C(C)N(Cc2ccc(C(F)(F)F)cc2)C(=NCc2ccccc2C(F)(F)F)NC1c1ccc(Cl)cc1 (stereo not given),11.3*,TbREL1 confirm=16.2*
CCN(CC)C(=O)C1=C(C)N(Cc2ccccc2)C(=O)C(CC(=O)NCCCN(C)C)C1 (stereo not given),2.6,
CC(C)(C)c1ccc2c(c1)OC(C(=O)N/N=C/c1ccc[nH]1)CO2 (stereo not given),-1.2,
COc1cccc(C2NC(=S)N(Cc3ccc(F)cc3)C(C)=C2C(C)=O)c1 (stereo not given),-7.4,
CCOc1cc(C(=O)Nc2ccc(S(=O)(=O)Nc3cc(C)on3)cc2)cc(OCC)c1OCC,61.2*,TbREL1 confirm=1.7
SMILES,TbREL1 primary,others
CCN(Cc1ccccc1)S(=O)(=O)c1ccc(C(=O)N(CCCN(C)C)c2nc3ccc(F)cc3s2)cc1,4.9,
O=C(/C=C\c1ccccc1[N+](=O)[O-])Nc1ccccc1,12.1*,TbREL1 confirm=6.8
c1ccc(OCc2nnc(SCc3nc4ccccc4[nH]3)n2-c2ccccc2)cc1,2.6,
COC(=O)[C@]12CCCCC=C1N(Cc1ccc(OC)cc1)C(=O)[C@@H]2CC(=O)N1CCSCC1,2.9,
CC1(C)CC2CN(Cc3ccccc3)S(=O)(=O)N2C1 (stereo not given),4.7,
COc1ccc(-n2c(SCc3nc4ccccc4[nH]3)nc3ccccc3c2=O)cc1,-0.3,
COC(=O)C1=C(C)N(Cc2ccccc2C(F)(F)F)C(=NCc2ccc(C(F)(F)F)cc2)NC1c1ccc(Cl)cc1 (stereo not given),11.9*,TbREL1 confirm=18.1*
Cc1ccc(-n2c(SCC(=O)Nc3ccc(S(=O)(=O)Nc4cc(C)nc(C)n4)cc3)nnc2-c2ccncc2)cc1,-0.2,
O=C(O)CCc1ccc(-c2ccc(F)cc2)n1CCC(=O)O,34.5*,TbREL1 confirm=1.3
O=C(Cc1ccccc1)Nc1nnc(-c2cccnc2)s1,0.1,
O=C(NCc1ccc(C(=O)N2CCOCC2)cc1)c1cccc(Br)c1,0.7,
CCC(=O)NC(c1cccs1)c1cc([N+](=O)[O-])c2cccnc2c1OC (stereo not given),32.8*,TbREL1 confirm=9.5
CCOC(=O)Cc1c(C)nc2cc(-c3ccc(C(C)(C)C)cc3)[nH]n2c1=O,-3.4,
COc1ccc(C(=O)NN)cc1COc1ccc(Br)cc1,6.4,
COC(=O)C1=C(C)N(Cc2cccc(C(F)(F)F)c2)C(=NCc2ccc(C(F)(F)F)cc2)NC1c1ccccc1C(F)(F)F (stereo not given),18.2*,TbREL1 confirm=22.2*
O=C(O)CCCNC(=O)Nc1ccccc1,0.9,
